Measurements taken from publication PMC7862700, “An all-to-all approach to the identification of sequence-specific readers for epigenetic DNA modifications on cytosine”.

What was measured:
Experiment in all cases: DAPPL (digital affinity profiling via proximity ligation, sequencing); 10 mM Tris-HCl pH 7.5, 50 mM NaCl, 1 mM DTT, 4% glycerol, room temperature, 30 min; GST-TFs on glutathione beads, 16-mer random dsDNA library, 0.1% formaldehyde crosslink after washing; high values mean tight binding
FEV = target: T1, FEV (Homo sapiens, UniProt Q99581 1-238); details: protein: recombinant; tags: N-terminal GST; dsDNA, one strand shown
T1 sequence: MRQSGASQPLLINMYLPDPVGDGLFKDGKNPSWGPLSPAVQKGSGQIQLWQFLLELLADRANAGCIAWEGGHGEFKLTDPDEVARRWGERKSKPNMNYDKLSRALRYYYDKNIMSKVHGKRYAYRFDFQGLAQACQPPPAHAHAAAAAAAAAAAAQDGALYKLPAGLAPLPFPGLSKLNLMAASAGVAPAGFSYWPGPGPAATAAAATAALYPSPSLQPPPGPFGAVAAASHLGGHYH
Method in brief: (§1)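 Binding signal is each hexamer's read frequency for a factor divided by its frequency in the tag-only sample. The factors were GST-fused human transcription factors from yeast, captured on glutathione beads, DNA-barcoded and pooled with that sample. Pools were incubated with 200 nmole of a random double-stranded 16-mer DNA library in Tris/NaCl/DTT/glycerol buffer at room temperature for 30 min, then washed, crosslinked with 0.1% formaldehyde, proximity-ligated with BsaI/T4 ligase (1 h, 37 °C), PCR-amplified and sequenced on an Illumina NextSeq500.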

ETV5 = ETV5 (Homo sapiens, UniProt P41161 1-510); details: protein: recombinant; tags: N-terminal GST; dsDNA, one strand shown
Method in brief: as §1

HSF1 = HSF1 (Homo sapiens, UniProt Q00613 1-529); details: protein: recombinant; tags: N-terminal GST; chain copies: 3; dsDNA, one strand shown
Method in brief: as §1

SPIC = target: T2, SPIC (Homo sapiens, UniProt Q8N5J4 1-248); details: protein: recombinant; tags: N-terminal GST; dsDNA, one strand shown
T2 sequence: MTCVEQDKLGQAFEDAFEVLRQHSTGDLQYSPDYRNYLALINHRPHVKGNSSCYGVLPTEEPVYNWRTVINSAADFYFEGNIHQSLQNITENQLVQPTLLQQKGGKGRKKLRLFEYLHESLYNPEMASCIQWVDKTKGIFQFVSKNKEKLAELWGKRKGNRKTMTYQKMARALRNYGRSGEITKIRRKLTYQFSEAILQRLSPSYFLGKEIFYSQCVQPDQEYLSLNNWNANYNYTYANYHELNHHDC
Method in brief: as §1

ELF4 = ELF4 (Homo sapiens, UniProt Q99607 1-663); details: protein: recombinant; tags: N-terminal GST; dsDNA, one strand shown
Method in brief: as §1

ELK4 = target: T3, ELK4 (Homo sapiens, UniProt P28324-2 1-405); details: protein: recombinant; tags: N-terminal GST; dsDNA, one strand shown
T3 sequence: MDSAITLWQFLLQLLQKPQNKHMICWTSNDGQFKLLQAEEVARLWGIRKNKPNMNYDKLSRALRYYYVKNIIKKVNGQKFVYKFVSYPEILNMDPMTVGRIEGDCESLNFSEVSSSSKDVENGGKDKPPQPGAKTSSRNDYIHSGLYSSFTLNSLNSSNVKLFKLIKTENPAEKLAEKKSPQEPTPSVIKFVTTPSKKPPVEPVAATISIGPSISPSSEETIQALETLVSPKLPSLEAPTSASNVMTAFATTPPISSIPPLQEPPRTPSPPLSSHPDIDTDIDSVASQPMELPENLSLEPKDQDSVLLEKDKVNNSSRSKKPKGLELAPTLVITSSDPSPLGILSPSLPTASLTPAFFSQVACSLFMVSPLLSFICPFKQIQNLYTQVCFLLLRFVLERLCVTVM
Method in brief: as §1

ETV2 = target: T4, ETV2 (Homo sapiens, UniProt O00321 1-342); details: protein: recombinant; tags: N-terminal GST; dsDNA, one strand shown
T4 sequence: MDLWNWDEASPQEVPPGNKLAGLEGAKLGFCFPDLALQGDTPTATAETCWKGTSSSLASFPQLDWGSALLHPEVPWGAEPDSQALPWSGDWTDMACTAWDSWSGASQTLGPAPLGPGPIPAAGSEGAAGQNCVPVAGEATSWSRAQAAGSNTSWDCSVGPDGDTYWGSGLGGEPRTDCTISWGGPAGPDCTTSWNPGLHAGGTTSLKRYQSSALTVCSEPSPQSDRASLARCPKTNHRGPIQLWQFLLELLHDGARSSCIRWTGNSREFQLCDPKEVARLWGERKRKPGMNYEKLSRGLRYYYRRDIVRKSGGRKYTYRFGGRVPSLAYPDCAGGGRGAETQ
Method in brief: as §1

ELF3 = target: T5, ELF3 (Homo sapiens, UniProt P78545 1-371); details: protein: recombinant; tags: N-terminal GST; dsDNA, one strand shown
T5 sequence: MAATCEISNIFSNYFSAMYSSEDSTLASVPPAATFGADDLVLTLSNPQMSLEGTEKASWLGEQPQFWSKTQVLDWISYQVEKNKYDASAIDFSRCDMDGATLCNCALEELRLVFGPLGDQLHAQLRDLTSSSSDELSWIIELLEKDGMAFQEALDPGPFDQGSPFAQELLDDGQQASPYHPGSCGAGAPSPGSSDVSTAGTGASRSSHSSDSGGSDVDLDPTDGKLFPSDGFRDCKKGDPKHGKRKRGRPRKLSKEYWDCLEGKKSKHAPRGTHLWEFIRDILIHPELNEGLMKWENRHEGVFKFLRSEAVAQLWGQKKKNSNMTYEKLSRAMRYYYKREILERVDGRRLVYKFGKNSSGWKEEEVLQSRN
Method in brief: as §1

CRX = CRX (Homo sapiens, UniProt O43186 1-299); details: protein: recombinant; tags: N-terminal GST; dsDNA, one strand shown
Method in brief: as §1

ETV1 = ETV1 (Homo sapiens, UniProt P50549 1-477); details: protein: recombinant; tags: N-terminal GST; dsDNA, one strand shown
Method in brief: as §1

ERF = target: T6, ERF (Homo sapiens, UniProt P50548 1-548); details: protein: recombinant; tags: N-terminal GST; dsDNA, one strand shown
T6 sequence: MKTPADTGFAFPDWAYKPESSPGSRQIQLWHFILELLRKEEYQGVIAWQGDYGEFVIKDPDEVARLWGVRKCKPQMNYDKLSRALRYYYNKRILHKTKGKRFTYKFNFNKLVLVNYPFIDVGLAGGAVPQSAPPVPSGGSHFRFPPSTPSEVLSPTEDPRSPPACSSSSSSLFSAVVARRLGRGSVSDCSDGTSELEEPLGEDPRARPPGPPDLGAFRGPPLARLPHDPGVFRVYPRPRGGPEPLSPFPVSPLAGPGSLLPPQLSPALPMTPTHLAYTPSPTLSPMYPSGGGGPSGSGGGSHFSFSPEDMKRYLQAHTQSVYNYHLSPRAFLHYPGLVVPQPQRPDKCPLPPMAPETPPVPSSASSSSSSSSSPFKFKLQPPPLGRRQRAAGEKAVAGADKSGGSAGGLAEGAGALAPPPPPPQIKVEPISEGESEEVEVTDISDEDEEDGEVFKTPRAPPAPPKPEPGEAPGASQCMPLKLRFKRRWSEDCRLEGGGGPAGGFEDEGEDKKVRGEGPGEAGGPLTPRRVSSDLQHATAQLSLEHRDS
Method in brief: as §1

ETV3L = target: T7, ETV3L (Homo sapiens, UniProt Q6ZN32 1-361); details: protein: recombinant; tags: N-terminal GST; dsDNA, one strand shown
T7 sequence: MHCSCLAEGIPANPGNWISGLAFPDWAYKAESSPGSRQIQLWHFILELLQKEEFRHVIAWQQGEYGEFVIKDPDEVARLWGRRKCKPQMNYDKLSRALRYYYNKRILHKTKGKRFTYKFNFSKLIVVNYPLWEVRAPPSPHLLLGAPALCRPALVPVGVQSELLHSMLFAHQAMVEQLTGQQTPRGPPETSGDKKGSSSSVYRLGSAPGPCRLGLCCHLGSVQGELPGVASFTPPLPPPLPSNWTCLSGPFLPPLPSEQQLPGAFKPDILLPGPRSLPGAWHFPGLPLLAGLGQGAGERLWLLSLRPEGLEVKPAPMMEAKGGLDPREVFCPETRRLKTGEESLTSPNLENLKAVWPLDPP
Method in brief: as §1

ETS2 = target: T8, ETS2 (Homo sapiens, UniProt P15036 1-469); details: protein: recombinant; tags: N-terminal GST; dsDNA, one strand shown
T8 sequence: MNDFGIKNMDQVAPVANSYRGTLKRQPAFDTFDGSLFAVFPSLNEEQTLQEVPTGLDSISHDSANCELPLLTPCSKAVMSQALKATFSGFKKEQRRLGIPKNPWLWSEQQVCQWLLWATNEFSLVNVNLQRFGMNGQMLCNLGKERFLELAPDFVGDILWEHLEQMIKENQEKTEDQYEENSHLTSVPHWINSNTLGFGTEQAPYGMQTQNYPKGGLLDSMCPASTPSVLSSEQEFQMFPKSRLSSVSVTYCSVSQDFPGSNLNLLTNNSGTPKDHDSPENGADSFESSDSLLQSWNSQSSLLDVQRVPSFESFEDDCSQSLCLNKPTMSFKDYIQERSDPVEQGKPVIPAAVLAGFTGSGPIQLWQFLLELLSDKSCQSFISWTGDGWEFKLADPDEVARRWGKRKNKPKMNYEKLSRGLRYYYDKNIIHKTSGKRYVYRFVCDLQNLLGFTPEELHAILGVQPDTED
Method in brief: as §1

SPDEF = target: T9, SPDEF (Homo sapiens, UniProt O95238 1-335); details: protein: recombinant; tags: N-terminal GST; dsDNA, one strand shown
T9 sequence: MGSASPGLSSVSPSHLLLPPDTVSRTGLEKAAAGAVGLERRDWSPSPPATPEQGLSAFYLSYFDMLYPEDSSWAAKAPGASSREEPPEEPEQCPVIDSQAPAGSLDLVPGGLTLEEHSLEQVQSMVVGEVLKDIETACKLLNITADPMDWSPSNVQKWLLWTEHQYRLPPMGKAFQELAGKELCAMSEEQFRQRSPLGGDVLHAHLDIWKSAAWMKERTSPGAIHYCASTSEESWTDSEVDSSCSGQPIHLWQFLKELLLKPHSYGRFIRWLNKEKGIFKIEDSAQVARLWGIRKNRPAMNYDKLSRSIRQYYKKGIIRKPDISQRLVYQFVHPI
Method in brief: as §1

ETV7 = target: T10, ETV7 (Homo sapiens, UniProt Q9Y603 1-341); details: protein: recombinant; tags: N-terminal GST; dsDNA, one strand shown
T10 sequence: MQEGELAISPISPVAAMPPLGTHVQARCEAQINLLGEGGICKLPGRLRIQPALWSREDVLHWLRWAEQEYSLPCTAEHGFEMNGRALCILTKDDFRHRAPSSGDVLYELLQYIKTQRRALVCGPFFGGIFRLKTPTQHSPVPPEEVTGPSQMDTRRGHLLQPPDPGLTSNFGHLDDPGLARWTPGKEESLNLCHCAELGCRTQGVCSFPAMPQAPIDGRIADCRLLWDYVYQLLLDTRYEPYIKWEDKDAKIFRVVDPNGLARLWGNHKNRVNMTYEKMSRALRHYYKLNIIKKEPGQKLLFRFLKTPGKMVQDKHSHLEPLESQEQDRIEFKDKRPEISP
Method in brief: as §1

ELF5 = target: T11, ELF5 (Homo sapiens, UniProt Q9UKW6-2 1-255); details: protein: recombinant; tags: N-terminal GST; dsDNA, one strand shown
T11 sequence: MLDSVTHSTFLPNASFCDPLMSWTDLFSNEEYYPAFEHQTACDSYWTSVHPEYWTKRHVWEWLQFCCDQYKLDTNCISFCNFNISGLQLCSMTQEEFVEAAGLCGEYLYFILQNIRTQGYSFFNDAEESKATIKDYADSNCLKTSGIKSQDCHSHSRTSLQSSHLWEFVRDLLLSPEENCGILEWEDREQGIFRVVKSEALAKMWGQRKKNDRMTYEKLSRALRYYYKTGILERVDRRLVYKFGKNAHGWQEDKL
Method in brief: as §1

ETV3 = target: T12, ETV3 (Homo sapiens, UniProt P41162-2 1-143); details: protein: recombinant; tags: N-terminal GST; dsDNA, one strand shown
T12 sequence: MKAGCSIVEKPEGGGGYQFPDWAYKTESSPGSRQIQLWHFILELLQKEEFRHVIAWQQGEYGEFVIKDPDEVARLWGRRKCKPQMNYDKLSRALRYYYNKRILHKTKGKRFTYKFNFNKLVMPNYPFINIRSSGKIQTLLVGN
Method in brief: as §1

ETV6 = ETV6 (Homo sapiens, UniProt P41212 1-452); details: protein: recombinant; tags: N-terminal GST; dsDNA, one strand shown
Method in brief: as §1

Chain of CRX (O43186 whole entry): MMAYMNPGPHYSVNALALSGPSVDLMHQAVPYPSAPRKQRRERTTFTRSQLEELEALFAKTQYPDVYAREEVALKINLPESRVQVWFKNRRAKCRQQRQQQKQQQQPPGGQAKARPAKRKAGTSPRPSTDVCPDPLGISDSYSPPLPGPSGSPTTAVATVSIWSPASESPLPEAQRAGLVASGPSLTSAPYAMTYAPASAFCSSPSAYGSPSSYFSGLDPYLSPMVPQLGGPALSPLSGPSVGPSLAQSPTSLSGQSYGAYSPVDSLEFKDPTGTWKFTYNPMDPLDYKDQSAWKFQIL
Chain of ETV5 (P41161 whole entry): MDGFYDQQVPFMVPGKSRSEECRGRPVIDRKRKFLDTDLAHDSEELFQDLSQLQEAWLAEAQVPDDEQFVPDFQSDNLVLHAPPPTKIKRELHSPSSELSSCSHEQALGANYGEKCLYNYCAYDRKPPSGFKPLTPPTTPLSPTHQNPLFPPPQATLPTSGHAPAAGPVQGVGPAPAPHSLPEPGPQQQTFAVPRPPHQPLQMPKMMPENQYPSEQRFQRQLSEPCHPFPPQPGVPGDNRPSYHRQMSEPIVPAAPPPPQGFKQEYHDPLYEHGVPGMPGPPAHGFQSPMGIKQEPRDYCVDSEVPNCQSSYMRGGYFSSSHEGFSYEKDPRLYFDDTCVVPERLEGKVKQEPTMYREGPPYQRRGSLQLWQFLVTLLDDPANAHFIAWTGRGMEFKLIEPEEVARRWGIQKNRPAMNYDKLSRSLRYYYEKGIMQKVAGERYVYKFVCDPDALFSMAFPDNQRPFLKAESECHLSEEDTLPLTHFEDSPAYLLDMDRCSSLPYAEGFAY
Chain of ETV1 (P50549 whole entry): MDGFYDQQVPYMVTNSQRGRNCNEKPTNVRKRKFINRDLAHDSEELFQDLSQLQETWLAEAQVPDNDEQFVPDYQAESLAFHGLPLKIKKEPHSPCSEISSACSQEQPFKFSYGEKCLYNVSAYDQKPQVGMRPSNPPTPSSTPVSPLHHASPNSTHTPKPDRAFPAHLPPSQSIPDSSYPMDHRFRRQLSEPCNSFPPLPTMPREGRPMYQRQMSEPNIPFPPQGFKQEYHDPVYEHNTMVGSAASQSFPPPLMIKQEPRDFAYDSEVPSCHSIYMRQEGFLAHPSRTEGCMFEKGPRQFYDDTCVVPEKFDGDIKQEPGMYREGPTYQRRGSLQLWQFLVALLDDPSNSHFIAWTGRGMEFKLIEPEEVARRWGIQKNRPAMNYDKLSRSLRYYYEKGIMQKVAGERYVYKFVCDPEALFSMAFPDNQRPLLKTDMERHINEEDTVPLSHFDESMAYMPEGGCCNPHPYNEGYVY
Chain of HSF1 (Q00613 whole entry): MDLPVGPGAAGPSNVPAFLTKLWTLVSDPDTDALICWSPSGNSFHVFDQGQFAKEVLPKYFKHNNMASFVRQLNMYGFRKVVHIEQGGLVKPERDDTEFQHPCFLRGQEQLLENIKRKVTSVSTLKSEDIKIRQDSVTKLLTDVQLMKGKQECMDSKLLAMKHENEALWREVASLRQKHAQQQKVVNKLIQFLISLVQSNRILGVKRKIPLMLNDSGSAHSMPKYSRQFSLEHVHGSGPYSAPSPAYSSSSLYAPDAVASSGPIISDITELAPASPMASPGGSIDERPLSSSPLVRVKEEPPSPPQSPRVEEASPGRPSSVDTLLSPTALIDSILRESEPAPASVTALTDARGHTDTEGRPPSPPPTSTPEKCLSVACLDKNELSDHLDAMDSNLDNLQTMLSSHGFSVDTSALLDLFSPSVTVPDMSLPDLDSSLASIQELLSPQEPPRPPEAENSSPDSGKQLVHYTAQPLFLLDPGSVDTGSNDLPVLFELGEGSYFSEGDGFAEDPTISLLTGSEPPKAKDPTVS
Chain of ELF4 (Q99607 whole entry): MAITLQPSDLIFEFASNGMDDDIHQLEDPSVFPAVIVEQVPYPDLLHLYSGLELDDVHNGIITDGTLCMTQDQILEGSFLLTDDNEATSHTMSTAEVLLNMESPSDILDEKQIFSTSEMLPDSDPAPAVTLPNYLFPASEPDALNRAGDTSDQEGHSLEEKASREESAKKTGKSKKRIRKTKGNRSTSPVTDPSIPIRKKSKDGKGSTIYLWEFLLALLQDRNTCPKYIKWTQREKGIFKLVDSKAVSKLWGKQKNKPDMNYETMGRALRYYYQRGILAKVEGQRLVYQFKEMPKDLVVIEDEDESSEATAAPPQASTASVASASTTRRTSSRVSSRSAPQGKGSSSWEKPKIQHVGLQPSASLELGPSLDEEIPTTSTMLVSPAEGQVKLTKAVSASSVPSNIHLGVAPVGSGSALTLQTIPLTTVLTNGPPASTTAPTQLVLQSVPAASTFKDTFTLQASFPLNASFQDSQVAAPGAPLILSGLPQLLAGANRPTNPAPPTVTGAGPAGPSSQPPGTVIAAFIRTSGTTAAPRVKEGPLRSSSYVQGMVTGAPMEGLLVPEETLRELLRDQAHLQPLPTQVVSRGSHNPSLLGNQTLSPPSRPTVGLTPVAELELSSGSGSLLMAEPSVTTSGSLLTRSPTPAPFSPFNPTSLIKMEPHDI
Chain of ETV6 (P41212 whole entry): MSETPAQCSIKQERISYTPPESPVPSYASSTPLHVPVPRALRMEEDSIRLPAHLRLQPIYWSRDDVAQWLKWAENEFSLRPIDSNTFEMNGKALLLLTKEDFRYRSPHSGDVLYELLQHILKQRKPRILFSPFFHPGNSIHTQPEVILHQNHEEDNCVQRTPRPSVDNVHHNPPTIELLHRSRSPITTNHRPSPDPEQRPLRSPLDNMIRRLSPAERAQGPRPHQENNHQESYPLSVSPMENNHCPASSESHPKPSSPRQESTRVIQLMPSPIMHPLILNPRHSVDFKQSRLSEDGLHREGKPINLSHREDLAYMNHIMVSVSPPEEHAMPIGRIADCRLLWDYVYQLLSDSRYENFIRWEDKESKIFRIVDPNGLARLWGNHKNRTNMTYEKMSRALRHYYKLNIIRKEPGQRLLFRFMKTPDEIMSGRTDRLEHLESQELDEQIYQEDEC

In the case of TACTAC, the binding signal (FEV) is reported as 1.35 fold enrichment (6-mer frequency, TF over GST control), the binding signal (ETV5) is reported as 1.33 fold enrichment (6-mer frequency, TF over GST control) and the binding signal (HSF1) is reported as 1.17 fold enrichment (6-mer frequency, TF over GST control). For the same sequence, the binding signal (SPIC) was 1.26 fold enrichment (6-mer frequency, TF over GST control), the binding signal (ELF4) was 1.36 fold enrichment (6-mer frequency, TF over GST control) and the binding signal (ELK4) was 1.19 fold enrichment (6-mer frequency, TF over GST control). The binding signal (ETV2) was 1.38 fold enrichment (6-mer frequency, TF over GST control), the binding signal (ELF3) was 1.08 fold enrichment (6-mer frequency, TF over GST control) and the binding signal (CRX) was 1.13 fold enrichment (6-mer frequency, TF over GST control). The binding signal (ETV1) was 1.24 fold enrichment (6-mer frequency, TF over GST control), the binding signal (ERF) was 1.3 fold enrichment (6-mer frequency, TF over GST control) and the binding signal (ETV3L) was 1.41 fold enrichment (6-mer frequency, TF over GST control). For the same sequence, the binding signal (ETS2) was 1.34 fold enrichment (6-mer frequency, TF over GST control), the binding signal (SPDEF) was 1.34 fold enrichment (6-mer frequency, TF over GST control) and the binding signal (ETV7) was 1.47 fold enrichment (6-mer frequency, TF over GST control). The binding signal (ELF5) was 1.36 fold enrichment (6-mer frequency, TF over GST control), the binding signal (ETV3) was 1.29 fold enrichment (6-mer frequency, TF over GST control) and the binding signal (ETV6) was 1.38 fold enrichment (6-mer frequency, TF over GST control).
